Values joined by “and” are separate entries in the source; they are usually repeats but may differ in a detail not shown here. Equal values may be shown once. Results filed as inconclusive are left out. A structure can be active in one record and inactive in another. Active and inactive are the calls of the source. Unless noted, the call rests on the fitted dose curve; in most records, active means well fitted curve in the direction sought with a large enough effect in the repeat runs; inconclusive means weak or mixed curves; inactive means no such curve, though single readings can be large; an effect the other way counts as inactive or inconclusive.
What was measured:
[1] = qHTS assay to identify small molecule antagonists of the estrogen receptor alpha (ER-alpha) signaling pathway using the BG1 cell line in the presence of 0.1 nM 17-beta-estradiol - cell viability counter screen (AID 1259241); further: nearly all actives have a fitted effect of over 40% in size; further: potency means the concentration at half of the fitted maximal effect; on activity change, negative = cytotoxicity: on the % scale 0 is the no-effect control and ±100 the full control effect
How it was run: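 CellTiter-Fluor read (30 min, 37C) on ER-alpha/ERE-luc VM7Luc4E2 cells; 22 hr compound treatment; agonist 0.1 nM E2 final; same-well multiplex.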

[2] = qHTS assay to identify small molecule antagonists of the androgen receptor (AR) signaling pathway using the MDA cell line in the presence of 0.5 nM R1881 - cell viability counter screen (AID 1259242); further: nearly all actives have a fitted effect of over 45% in size; further: potency means the concentration at half of the fitted maximal effect
How it was run: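 qHTS format. MDA-kb2 (MMTV-luc, AR/GR responsive) + cpd + 0.5 nM R1881 final, 16 hr 37C/0% CO2 → CellTiter-Fluor 30 min → fluorescence intensity.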

[3] = target: Androgen receptor (Homo sapiens) (UniProt P10275); assay: qHTS assay to identify small molecule antagonists of the androgen receptor (AR) signaling pathway using the MDA cell line in the presence of 0.5 nM R1881 (AID 1259243); further: nearly all actives have a fitted effect of over 50% in size; further: potency means the concentration at half of the fitted maximal effect
How it was run: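 Antagonist mode quantitative HTS in MDA-kb2 MMTV-luciferase cells, agonist R1881 at 0.5 nM final, 16 hr exposure at 37C and 0% CO2, luminescent detection.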

[4] = qHTS assay to identify small molecule phospholipidosis (PLD) inducers (AID 1259344; active means well fitted curve in the direction sought with a large enough effect; an effect the other way counts as inactive or inconclusive; further: potency means the concentration at half of the fitted maximal effect)
How it was run: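 After 4 h attachment on collagen I, HepG2 cells were dosed with compound alongside LipidTOX Red, kept 24 h at 37 C, fixed, and imaged for lamellar phospholipid pits.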

[5] = qHTS assay to identify small molecule HDAC inhibitors (AID 1259364);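 further: wild-type HCT-116 cells with endogenous class I/II HDAC activity; top concentration of the series differs between compounds; on the % scale 0 is the no-effect control and ±100 the full control effect; nearly all actives have a fitted effect of over 45% in size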
How it was run: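 Quantitative high-throughput format: overnight-seeded HCT-116 cells got compounds for 2 hr at 37C; HDAC-Glo I/II reagent added, 30 min RT, luminescence measured.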

[6] = qHTS assay to identify small molecule HDAC inhibitors - cell viability counter screen (AID 1259365); further: series mostly up to about 92 µM; on the % scale 0 is the no-effect control and ±100 the full control effect; nearly all actives have a fitted effect of over 50% in size
How it was run: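 To flag cytotoxic hits, 1,500 wild-type HCT-116 cells per well, plated the day before, receive test compounds for 2hr at 37 C before CellTiter-Glo reagent and a luminescence read.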

[7] = qHTS assay to identify small molecule agonists of the sonic hedgehog signaling (Shh) pathway (AID 1259368; calls by dose curve;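 further: NIH/3T3-derived 3T3Gli1-Luc cells carrying a stable Gli1-driven firefly luciferase reporter; series mostly up to about 92 µM; on the % scale 0 is the no-effect control and ±100 the full control effect; nearly all actives have a fitted effect of over 15% in size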)
How it was run: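 Quantitative high-throughput format using a Gli1-driven firefly luciferase reporter line derived from NIH/3T3 cells. After a 24 hr compound treatment at 37 C and 5% CO2, luminescence reported Gli1 response element activity.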

[8] = target: Estrogen receptor beta (Homo sapiens) (UniProt Q92731); assay: qHTS assay to identify small molecule agonists of the estrogen receptor beta (ER-beta) signaling pathway (AID 1259377; active means well fitted activation curve with a large enough effect in the signal ratio in the repeat runs, not every such curve was filed as active; the % refers to the signal ratio; further: on the % scale 0 is the no-effect control and ±100 the full control effect)
How it was run: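 Screening used GripTite ER-beta-UAS-bla cells held in 2% charcoal-stripped FBS medium. After overnight (16 hr) compound incubation at 37C, beta-lactamase activity was detected with a FRET substrate by fluorescence.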

[9] = qHTS assay to identify small molecule agonists of the estrogen receptor beta (ER-beta) signaling pathway - cell viability counter screen (AID 1259380); further: nearly all actives have a fitted effect of over 30% in size; further: potency means the concentration at half of the fitted maximal effect
How it was run: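 Steps: plate ER-beta-UAS-bla HEK293T cells, rest 6 hr; add compounds in DMSO; incubate 16 hr at 37C, 5% CO2; add FRET substrate 2 hr; add CellTiter-Glo, wait 30 min at room temperature; read luminescence.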

[10] = qHTS assay to identify small molecule agonists or antagonists of the thyroid stimulating hormone receptor (TSHR) signaling pathway - wild type cell line counter screen (AID 1259384; calls by dose curve; further: on the % scale 0 is the no-effect control and ±100 the full control effect)
How it was run: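 Wild-type HEK293 cells were plated 18 h at 37 C/5% CO2, pin-dosed with compound plus Ro20-1724 medium, held 30 min at room temperature, then given cAMP-d2 and anti-cAMP-cryptate; fluorescence was read after 1 h. Fifteen concentrations, triplicate.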

[11] = target: Thyrotropin receptor (Homo sapiens) (UniProt P16473); assay: qHTS assay to identify small molecule antagonists of the thyroid stimulating hormone receptor (TSHR) signaling pathway (AID 1259385; calls by dose curve; further: on the % scale 0 is the no-effect control and ±100 the full control effect; nearly all actives have a fitted effect of over 20% in size)
How it was run: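 TSHR-HEK293 cells were plated and held 18 h at 37C/5% CO2, then given compound plus Ro20-1724 and stimulated with TSH at 1.5 ng/mL final. After 30 min at room temperature, cAMP was detected with cAMP-d2/anti-cAMP-cryptate (1 h) by fluorescence.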

[12] = target: Estrogen receptor (Homo sapiens) (UniProt P03372); assay: qHTS assay to identify small molecule antagonists of the estrogen receptor alpha (ER-alpha) signaling pathway using the BG1 cell line in the presence of 0.1 nM 17-beta-estradiol (AID 1259244); further: nearly all actives have a fitted effect of over 50% in size; further: potency means the concentration at half of the fitted maximal effect
How it was run: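 Reporter is a stably transfected luciferase under four estrogen responsive elements in VM7Luc4E2 cells expressing native full-length ER-alpha; inhibition of 0.1 nM (final) 17beta-estradiol-driven signal over 22 h is read by luminescence.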

[13] = qHTS assay to identify small molecule agonists of the sonic hedgehog signaling (Shh) pathway - cell viability counter screen (AID 1259366); further: potency means the concentration at half of the fitted maximal effect; nearly all actives have a fitted effect of over 50% in size
How it was run: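 Fluorescence from CellTiter-Fluor reports live cells in this counter screen. NIH/3T3-derived Gli1-Luc reporter cells receive test compounds for 24hr at 37C; reagent goes in at 23hr.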

[14] = qHTS assay to identify small molecule antagonists of the sonic hedgehog signaling (Shh) pathway - cell viability counter screen (AID 1259367); further: nearly all actives have a fitted effect of over 55% in size; further: potency means the concentration at half of the fitted maximal effect
How it was run: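 Conditioned medium drove Shh signaling in 3T3 Gli1-Luc cells exposed to compounds at 37C and 5% CO2. Viability was determined from CellTiter-Fluor fluorescence, with reagent incubated 1 hr after 23 hr of treatment.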

[15] = qHTS assay to identify small molecule antagonists of the sonic hedgehog signaling (Shh) pathway (AID 1259369; calls by dose curve; further: nearly all actives have a fitted effect of over 45% in size; further: potency means the concentration at half of the fitted maximal effect; on activity change, negative = inhibition: on the % scale 0 is the no-effect control and ±100 the full control effect)
How it was run: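 Stable Gli1-Luc reporter NIH/3T3 clone; quantitative HTS in stimulated mode with conditioned medium. Luminescence measured after 24hr compound treatment at 37 C.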

[16] = qHTS assay to identify small molecule agonists of the androgen receptor (AR) signaling pathway in the presence of an antagonist - cell viability counter screen (AID 1259379); further: nearly all actives have a fitted effect of over 25% in size; further: potency means the concentration at half of the fitted maximal effect
How it was run: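 Nilutamide-containing (3.0uM final) MDA-kb2 cultures, 3,000 cells/well, were treated with compounds across 15 concentrations. After 16 hr at 37C with no CO2, cell viability was determined by CellTiter-Fluor fluorescence in the luciferase assay wells.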

[17] = qHTS assay to identify small molecule antagonists of the estrogen receptor beta (ER-beta) signaling pathway - cell viability counter screen (AID 1259382); further: nearly all actives have a fitted effect of over 55% in size; further: potency means the concentration at half of the fitted maximal effect
How it was run: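 Viability is scored by CellTiter-Glo luminescence (30 min, room temperature) in ER-beta-UAS-bla HEK293T wells already read for reporter fluorescence. Compound exposure lasts 16 hr at 37C alongside 1nM 17-beta-estradiol in charcoal-stripped serum medium.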

[18] = target: Estrogen receptor (Homo sapiens) (UniProt P03372); assay: qHTS assay to identify small molecule agonists of the estrogen receptor alpha (ER-alpha) signaling pathway in the presence of an antagonist (AID 1259383; calls by dose curve; further: top concentration of the series differs between compounds; on the % scale 0 is the no-effect control and ±100 the full control effect; nearly all actives have a fitted effect of over 15% in size)
How it was run: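 Readout was ERE-driven luciferase luminescence in VM7Luc4E2 cells, which express full-length ER-alpha endogenously. Compounds were tested at 15 concentrations for 22hr alongside 10.0nM ICI-182,780 (final concentration).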

[19] = target: Androgen receptor (Homo sapiens) (UniProt P10275); assay: qHTS assay to identify small molecule agonists of the androgen receptor (AR) signaling pathway in the presence of an antagonist (AID 1259381; calls by dose curve; further: on the % scale 0 is the no-effect control and ±100 the full control effect; nearly all actives have a fitted effect of over 15% in size)
How it was run: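 Reporter-gene luminescence from MDA-kb2 cells exposed 16hr at 37C (0% CO2) to 15-point compound titrations with 3.0uM final nilutamide as AR antagonist.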

Thyrotropin receptor (Homo sapiens), sequence (P16473 whole entry, looked up): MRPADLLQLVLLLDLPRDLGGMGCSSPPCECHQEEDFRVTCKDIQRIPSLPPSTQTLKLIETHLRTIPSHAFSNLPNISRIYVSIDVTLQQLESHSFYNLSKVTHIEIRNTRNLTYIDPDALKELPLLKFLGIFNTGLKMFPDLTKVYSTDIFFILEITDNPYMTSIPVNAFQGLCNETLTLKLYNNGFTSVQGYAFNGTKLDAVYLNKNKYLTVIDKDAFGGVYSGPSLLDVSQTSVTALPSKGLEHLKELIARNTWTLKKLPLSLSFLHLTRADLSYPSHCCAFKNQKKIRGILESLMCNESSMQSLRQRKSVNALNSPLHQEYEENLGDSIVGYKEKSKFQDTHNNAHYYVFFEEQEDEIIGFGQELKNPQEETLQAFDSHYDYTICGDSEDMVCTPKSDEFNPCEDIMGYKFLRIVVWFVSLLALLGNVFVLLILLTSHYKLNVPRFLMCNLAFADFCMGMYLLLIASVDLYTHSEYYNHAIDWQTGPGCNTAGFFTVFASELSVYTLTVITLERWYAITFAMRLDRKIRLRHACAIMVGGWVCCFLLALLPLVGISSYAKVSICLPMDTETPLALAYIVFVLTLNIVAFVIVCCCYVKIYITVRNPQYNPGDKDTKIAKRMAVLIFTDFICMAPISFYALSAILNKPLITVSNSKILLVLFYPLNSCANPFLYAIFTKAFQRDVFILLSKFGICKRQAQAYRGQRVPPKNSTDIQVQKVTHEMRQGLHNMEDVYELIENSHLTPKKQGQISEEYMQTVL
Androgen receptor (Homo sapiens), sequence (P10275 whole entry, looked up): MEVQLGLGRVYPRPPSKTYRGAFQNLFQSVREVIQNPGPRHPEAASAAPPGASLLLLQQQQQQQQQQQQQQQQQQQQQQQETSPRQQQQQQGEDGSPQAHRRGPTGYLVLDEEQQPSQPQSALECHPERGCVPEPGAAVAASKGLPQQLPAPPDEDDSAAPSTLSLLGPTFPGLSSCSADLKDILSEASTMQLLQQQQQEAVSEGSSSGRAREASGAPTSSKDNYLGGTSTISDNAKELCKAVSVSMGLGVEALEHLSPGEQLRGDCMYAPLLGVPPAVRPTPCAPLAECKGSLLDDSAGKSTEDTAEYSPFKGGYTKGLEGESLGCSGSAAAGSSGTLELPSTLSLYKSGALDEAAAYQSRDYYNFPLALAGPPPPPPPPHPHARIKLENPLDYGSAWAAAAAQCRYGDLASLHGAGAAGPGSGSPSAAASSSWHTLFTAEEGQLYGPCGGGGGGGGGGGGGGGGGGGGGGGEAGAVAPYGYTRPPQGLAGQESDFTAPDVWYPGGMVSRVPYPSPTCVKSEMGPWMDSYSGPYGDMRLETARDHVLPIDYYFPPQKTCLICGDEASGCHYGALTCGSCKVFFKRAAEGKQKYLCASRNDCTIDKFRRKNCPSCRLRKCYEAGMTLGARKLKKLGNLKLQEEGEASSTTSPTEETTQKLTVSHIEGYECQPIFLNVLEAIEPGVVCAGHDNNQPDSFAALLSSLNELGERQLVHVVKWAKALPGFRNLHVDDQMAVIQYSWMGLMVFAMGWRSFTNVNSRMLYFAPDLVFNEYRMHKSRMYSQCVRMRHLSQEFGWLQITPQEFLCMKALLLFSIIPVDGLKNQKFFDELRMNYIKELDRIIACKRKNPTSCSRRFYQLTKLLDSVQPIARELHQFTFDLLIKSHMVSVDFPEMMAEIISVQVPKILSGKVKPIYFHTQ
Estrogen receptor (Homo sapiens), sequence (P03372 whole entry, looked up): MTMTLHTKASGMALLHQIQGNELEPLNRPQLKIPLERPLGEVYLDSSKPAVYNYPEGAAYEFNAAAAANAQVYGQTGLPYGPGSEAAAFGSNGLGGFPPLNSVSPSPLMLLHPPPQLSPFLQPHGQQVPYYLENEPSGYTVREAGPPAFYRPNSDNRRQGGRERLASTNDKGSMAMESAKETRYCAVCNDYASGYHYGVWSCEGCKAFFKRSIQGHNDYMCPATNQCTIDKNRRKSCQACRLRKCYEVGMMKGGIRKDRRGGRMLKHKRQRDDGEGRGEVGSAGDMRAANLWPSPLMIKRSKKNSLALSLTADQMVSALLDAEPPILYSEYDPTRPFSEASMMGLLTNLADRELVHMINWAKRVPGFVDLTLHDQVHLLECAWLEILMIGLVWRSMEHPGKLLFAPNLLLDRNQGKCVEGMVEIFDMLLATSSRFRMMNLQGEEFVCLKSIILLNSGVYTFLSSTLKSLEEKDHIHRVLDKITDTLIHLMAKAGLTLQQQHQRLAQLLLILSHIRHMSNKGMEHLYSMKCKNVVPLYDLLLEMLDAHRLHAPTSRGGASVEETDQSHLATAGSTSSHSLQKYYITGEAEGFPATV
Estrogen receptor beta (Homo sapiens), sequence (Q92731 whole entry, looked up): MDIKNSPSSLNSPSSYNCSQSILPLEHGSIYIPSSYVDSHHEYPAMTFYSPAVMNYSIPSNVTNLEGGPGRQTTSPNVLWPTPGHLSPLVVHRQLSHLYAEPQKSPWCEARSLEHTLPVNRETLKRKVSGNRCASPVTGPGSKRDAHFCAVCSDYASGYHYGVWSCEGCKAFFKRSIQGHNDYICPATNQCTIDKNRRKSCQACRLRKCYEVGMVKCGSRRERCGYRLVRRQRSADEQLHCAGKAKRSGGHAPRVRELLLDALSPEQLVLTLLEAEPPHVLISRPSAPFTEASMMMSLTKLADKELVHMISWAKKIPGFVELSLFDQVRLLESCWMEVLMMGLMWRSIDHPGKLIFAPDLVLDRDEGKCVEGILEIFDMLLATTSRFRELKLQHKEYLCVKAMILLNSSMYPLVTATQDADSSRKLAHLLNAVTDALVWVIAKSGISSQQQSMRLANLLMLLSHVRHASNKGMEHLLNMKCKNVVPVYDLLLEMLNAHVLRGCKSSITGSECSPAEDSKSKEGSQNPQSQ

C[C@@H]1C[C@H]2[C@@H]3CCC4=CC(=O)C=C[C@]4(C)[C@@]3(Cl)[C@@H](O)C[C@]2(C)[C@@]1(OC(=O)c1ccco1)C(=O)CCl
inactive: Potency [1] | Potency [2] | Potency [3] | Potency [4] | Potency [5] | Potency [6] | Potency [7] | Potency [8] | outcome [10] | Potency [11]
active: Potency [9] 8.41 µM

CCN1/C(=C/C=C/c2sc3ccccc3[n+]2CC)Sc2ccccc21
active: Potency [1] 2.31 µM | Potency [2] 0.82 µM | Potency [12] 580 nM | Potency [4] 22.4 µM | Potency [13] 4.61 µM | Potency [14] 5.17 µM | Potency [16] 1.16 µM | Potency [17] 11.6 µM
inactive: activity change, negative = inhibition [5] -19.9% [at 19 µM] | activity change, negative = cytotoxicity [6] -13.9% [at 19 µM] | activity change [7] -1.72% [at 18.9 µM, stronger effect = higher value] | activity change, negative = inhibition [15] -19% [at 19 µM] | activation [18] -11.7% [at 19 µM] | cAMP activity change [10] -0.304% [at 18.9 µM]

Nc1c2ccccc2nc2ccccc12
inactive: Potency [1] | Potency [2] | Potency [12] | Potency [4] | Potency [5] | Potency [6] | Potency [14] | Potency [7] | Potency [15] | Potency [18] | Potency [11]
active: Potency [9] 2.14 µM and 3.35 µM

Oc1ccc2c(c1)-c1ccccc1C2
inactive: Potency [1] | Potency [2] | Potency [5] | Potency [6] | Potency [14] | Potency [7] | Potency [16] | Potency [9] | Potency [19] | Potency [17] | Potency [11]
active: Potency [3] 7.7 µM | Potency [15] 13.7 µM

COC(=O)C1=C(C)NC(C)=C(C(=O)OCC(C)C)C1c1ccccc1[N+](=O)[O-] (stereo not drawn)
active: Potency [13] 30.6 µM | Potency [14] 61.1 µM | Potency [15] 12.2 µM
48.6 µM (active) and inactive: Potency [12]
inactive: Potency [1] | Potency [2] | Potency [4] | Potency [5] | Potency [7] | Potency [16] | Potency [17] | outcome [10] | Potency [11]

Reference: PubChem BioAssay (Tox21)
